Assay results as given in PubChem BioAssay AID1159580 (chemical genetic matrix, 2015).
Where “and” joins values, the source holds several entries; their conditions need not be identical. Equal entries are not always repeated. Out of some 5,500 compounds screened, about 2,000 (36%) were called active. Not shown: some 18% with an inconclusive outcome. Rule as the data show it: active = normalized growth mostly below about 0.91 (no sharp cut-off); inconclusive = no clear call, values can overlap the other calls; inactive = mostly above about 0.92. This is one part of the list.

Test: chemical genetic growth profiling, strain panel (AID 1159580);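 also: tested at 20 µM; growth read once vehicle control cultures reached saturation at 30 °C; 1 = growth at the plate median or of vehicle wells; lower values mean less growth of the strain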
Conditions: S. cerevisiae deletion strains, growth OD
[1] = locus YMR307W, strain GAS1, stronger effect = lower value

Measured: normalized growth

C/C=C/c1ccc(OC)cc1
inactive: locus YBR021W, strain FUR4, stronger effect = lower value 0.987 | locus YBR229C, strain ROT2, stronger effect = lower value 1.01 | locus YCL029C, strain bik1, stronger effect = lower value 1.02 | locus YDL035C, strain GPR1, stronger effect = lower value 1.01 | locus YDL074C, strain BRE1, stronger effect = lower value 1.03 | locus YDL101C, strain DUN1, stronger effect = lower value 1.03 | locus YDL185W, strain tfp1, stronger effect = lower value 1.01 | locus YDL192W, strain arf1, stronger effect = lower value 1.01 | locus YDR101C, strain arx1, stronger effect = lower value 1.02 | locus YDR162C, strain NBP2, stronger effect = lower value 1.02 | locus YDR318W, strain mcm21, stronger effect = lower value 1 | locus YDR388W, stronger effect = lower value 1 | locus YDR502C, strain sam2, stronger effect = lower value 0.998 | locus YEL061C, strain CIN8, stronger effect = lower value 1.01 | locus YER110C, stronger effect = lower value 1.02 | locus YER155C, strain BEM2, stronger effect = lower value 1.01 | locus YER167W, strain BCK2, stronger effect = lower value 1 | locus YGL078C, strain dbp3, stronger effect = lower value 0.999 | locus YGL086W, strain mad1, stronger effect = lower value 1.02 | locus YGL248W, strain PDE1, stronger effect = lower value 1.01 | locus YGR135W, strain pre9, stronger effect = lower value 1 | locus YGR252W, strain gcn5, stronger effect = lower value 1.01 | locus YHR030C, strain SLT2, stronger effect = lower value 1.01 and 0.942 | locus YHR079C, strain IRE1 (second series), stronger effect = lower value 1.01 | locus YHR079C, strain IRE1, stronger effect = lower value 0.948 | locus YHR094C, strain hxt1, stronger effect = lower value 1.01 | locus YHR129C, strain ARP1, stronger effect = lower value 1.01 | locus YHR200W, strain rpn10, stronger effect = lower value 1.01 | locus YIL066C, strain RNR3, stronger effect = lower value 1.01 | locus YIL073C, strain SPO22, stronger effect = lower value 1.03 | locus YIL125W, strain kgd1, stronger effect = lower value 1.01 | locus YIR030C, strain dcg1, stronger effect = lower value 1.02 | locus YJL095W, strain BCK1, stronger effect = lower value 1.03 and 0.941 | locus YJL134W, strain LCB3, stronger effect = lower value 1.01 | locus YJL168C, strain set2, stronger effect = lower value 1.01 | locus YJL187C, strain SWE1 (second series), stronger effect = lower value 1.03 | locus YJR043C, strain POL32, stronger effect = lower value 1.01 | locus YJR066W, strain TOR1, stronger effect = lower value 0.902 | locus YKL009W, strain mrt4, stronger effect = lower value 1.02 | locus YKL068W, stronger effect = lower value 1 | locus YKL085W, strain MDH1 (second series), stronger effect = lower value 1.01 | locus YKL085W, strain MDH1, stronger effect = lower value 1.01 | locus YKL190W, strain CNB1, stronger effect = lower value 1.01 | locus YKR001C, strain vps1, stronger effect = lower value 0.998 | locus YLR039C, strain RIC1, stronger effect = lower value 1.03 | locus YLR058C, strain SHM2, stronger effect = lower value 1.01 | locus YLR102C, strain apc9, stronger effect = lower value 1.01 | locus YLR113W, strain HOG1, stronger effect = lower value 0.91 | locus YLR262C, strain YPT6, stronger effect = lower value 1.05 | locus YLR268W, strain sec22, stronger effect = lower value 1.03 | locus YLR330W, strain CHS5, stronger effect = lower value 1.01 | locus YLR342W, strain FKS1 (second series), stronger effect = lower value 0.986 | locus YLR371W, strain rom2, stronger effect = lower value 1.02 | locus YLR418C, strain cdc73, stronger effect = lower value 0.989 | locus YML016C, strain PPZ1, stronger effect = lower value 1.01 | locus YML032C, strain rad52, stronger effect = lower value 0.99 | locus YML124C, strain tub3, stronger effect = lower value 1.01 | locus YMR078C, strain ctf18, stronger effect = lower value 1.01 | locus YMR223W, strain ubp8, stronger effect = lower value 1.01 | [1] 0.968 | locus YNL067W, strain RPL9B, stronger effect = lower value 1.03 | locus YNL183C, strain NPR1, stronger effect = lower value 0.904 | locus YNL233W, strain BNI4, stronger effect = lower value 1.02 | locus YNL250W, strain rad50, stronger effect = lower value 1.02 | locus YNL271C, strain bni1, stronger effect = lower value 1 | locus YNL298W, strain CLA4, stronger effect = lower value 0.988 | locus YNL307C, strain MCK1, stronger effect = lower value 1 | locus YNR052C, strain pop2, stronger effect = lower value 1.01 | locus YOL012C, strain htz1 0.756 | locus YOL147C, strain pex11, stronger effect = lower value 1.01 | locus YOR061W, strain CKA2, stronger effect = lower value 1.01 | locus YOR069W, strain VPS5, stronger effect = lower value 1.01 | locus YOR136W, strain idh2, stronger effect = lower value 1.01 | locus YOR144C, strain elg1, stronger effect = lower value 1 | locus YOR184W, strain ser1, stronger effect = lower value 1.01 | locus YOR231W, strain MKK1, stronger effect = lower value 0.953 | locus YOR316C, strain cot1, stronger effect = lower value 1 | locus YPL055C, strain LGE1, stronger effect = lower value 1.03 | locus YPL256C, strain CLN2, stronger effect = lower value 0.927 | locus YPR119W, strain clb2, stronger effect = lower value 1.01 | locus YPR141C, strain kar3, stronger effect = lower value 1.01 | locus YPR163C, strain tif3, stronger effect = lower value 1 | locus YPR167C, strain met16, stronger effect = lower value 1.01 | strain wtn01, stronger effect = lower value 1.01

Oc1cc(O)cc(/C=C/c2ccc(O)c(O)c2)c1
inactive: locus YAL040C, strain CLN3, stronger effect = lower value 1.01 | locus YCL061C, strain MRC1 (second series), stronger effect = lower value 0.992 | locus YDR363W, strain ESC2, stronger effect = lower value 0.955 | locus YMR263W, strain SAP30, stronger effect = lower value 1.01 | [1] 0.979 | locus YNL197C, strain WHI3, stronger effect = lower value 1 | locus YNL322C, strain KRE1, stronger effect = lower value 0.989 | locus YOR083W, strain WHI5 (second series), stronger effect = lower value 0.993
active: locus YGR078C, strain PAC10, stronger effect = lower value 0.691 | locus YNL175C, strain NOP13, stronger effect = lower value 0.71
